An excerpt weighted towards active compounds, which were near 3.5% of everything screened.
GPR151 activ: activators of human GPR151, primary screen, cell-based, PathHunter beta-arrestin, luminescence; 650,000 tested, 1% active; PathHunter beta-arrestin GPR151 cells; AID 1508602, 2020; activation, % at 11.2 µM; in the data active = activation above about 4.9%;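 also: 0% = median of compound wells and 100% = cells with positive control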
FBW7 activator: FBW7 E3 ligase activators, primary screen, biochemical, AlphaScreen, human | normalized activity (activation), % at 26.1 µM | AlphaScreen FBW7–phospho-cyclin E peptide binding, activator screen | 650,000 tested, 0.13% active | F-box/WD repeat-containing protein 7 (Homo sapiens), Q969H0; in the data active = normalized activity above about 1.9%;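 also: purified mutant Fbw7 with reduced substrate affinity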
MITF inh: MITF inhibitors, primary screen, biochemical, AlphaScreen, human; AlphaScreen MITF homodimerization, bead proximity signal; inhibition, % at 2.6 µM; 650,000 tested, 0.91% active; in the data active = inhibition above about 50%;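 also: 0% = vehicle wells with protein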
TEAD-YAP block: TEAD-YAP interaction inhibition, primary screen, TEAD-YAP interaction inhibitor project, luminescence, HEK-TIYL cells | TEAD-Gal4/YAP UAS-luciferase luminescence | AID 1259422, 2018 | 640,000 tested, 1.4% active | inhibition, % at 9.12 µM; in the data active = inhibition above about 32%;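 also: 0% = median of test compound wells and 100% = reference inhibitor wells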
GPR151 confirm: GPR151 activators, triplicate retest, confirmation, cell-based, PathHunter beta-arrestin, luminescence; shares compounds with GPR151 activ; GPR151 PathHunter beta-arrestin cells, 90 min; % of EA-reagent control over plate median; activation, % at 11.2 µM; 6,700 tested, under 10 active;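 active = mean percent activation across replicates above the confirmation screen cutoff of 4.91%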
GPR119 counter: GPR119 activators in beta-arrestin cells, counter-screen for GPR151 activator project, cell-based, PathHunter beta-arrestin, luminescence, triplicate | shares compounds with GPR151 activ | 90 min; 0 = compound-well median, 100 = enzyme-acceptor control | activation, % at 11.2 µM | 6,700 tested, 0.3% active | AID 1508611, 2020;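 active = mean percent activation in the counterscreen above 29.09%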;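 also: counterscreen on off-target GPR119 to flag nonselective hits from the GPR151 activator screen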
Starred values were filed as active, the others as inactive; . = not tested or not shown.

SMILES	GPR151 activ	FBW7 activator	MITF inh	TEAD-YAP block	GPR151 confirm	GPR119 counter
Cc1sc2nc(SCC(=O)N3CCCCC3C)nc(N)c2c1C (stereo not given)	11*	0	1	-5	0	3
CC(=O)Nc1cccc(NC(=O)COc2cccc3ccc(N4CCCC4)nc23)c1	5.3*	0	19	31	0	7
CCOc1cc(C2C(C(=O)OC)=CN(Cc3ccc(Cl)cc3)C=C2C(=O)OC)ccc1O	-1	0	-2	-4	.	.
C=CCc1ccccc1OCCN1CCCC1	0	0	26	8	.	.
Cn1c(CNc2ccc(O)cc2)nc2ccccc21	-1	0	12	-16	.	.
O=C(CCC(=O)Nc1nc(-c2cc3ccccc3oc2=O)cs1)NCc1ccccc1Cl	-1	0	4	2	.	.
Cc1nnc(SCC(=O)Nc2nc(-c3ccc(Cl)cc3)ns2)s1	5.2*	0	0	-9	-1	-6
O=C1C2CCCCC2C(=O)N1c1cccc([N+](=O)[O-])c1 (stereo not given)	1	0	0	1	.	.
O=C(CN1C(=O)/C(=C/c2ccccc2F)Oc2ccccc21)NC1CCCCC1	-1	0	7	-1	.	.
COc1ccc(O)c(CN(C)CCN(C)C)c1	7.2*	1	8	10	0	-9
Cc1ccc(CN2CCN(C/C=C/c3ccc(F)cc3)CC2CCO)o1 (stereo not given)	13*	0	12	5	0	-5
NC(=O)C1CCCc2c1[nH]c1c(C(=O)O)cccc21 (stereo not given)	6.1*	0	-8	1	-1	-1
Cc1cnc(-c2csc3ccccc23)nc1Nc1ccc(N2CCOCC2)cc1	5.0*	1	14	-14	-1	-9
Fc1cccc(-c2nn3c(C4COc5ccccc5O4)nnc3s2)c1 (stereo not given)	0	0	-6	3	.	.
Cc1ccc(S(=O)(=O)CCN2CCN(C)CC2)cc1	3	0	1	0	.	.
Cc1ccc2c(c1)-c1c(ssc1=S)C(C)(C)N2C(=O)c1ccccc1Cl	6.2*	-1	29	-4	0	24
CCOC(=O)c1c(NC(=O)/C(C#N)=C/c2ccco2)sc2c1CCC(C)C2 (stereo not given)	-2	0	-10	-1	.	.
O=S(=O)(c1ccc(F)cc1)N1CCN(c2cc(-n3ccnc3)ncn2)CC1	1	0	-11	-4	.	.
Cc1cc(C)c(NC(=O)COc2ccc(-c3nnc(C)o3)cc2)c(C)c1	-1	0	-11	-3	.	.
Cc1cccc(-n2ncc3c(Nc4ccccc4)ncnc32)c1	5	0	10	-43	.	.
COC(=O)C(NC(=O)c1ccc(Cl)cc1)(Nc1nc(C2CC2)cs1)C(F)(F)F (stereo not given)	5.2*	1	14	-4	0	-6
CC(C)CCOc1ccc(-c2nn(-c3ccccc3)cc2/C=c2\sc3nc(-c4cccs4)nn3c2=O)cc1	7.0*	0	28	-3	-1	14
O=C(Nc1ccc(Cl)c(-c2nc3ccccc3o2)c1)c1ccccc1F	-1	0	6	15	.	.
CCOC(=O)c1c(NC(=O)Nc2ccc(Cl)cc2)sc2c1CC(C)(C)OC2	5.2*	0	-9	-10	2	8
CC(Oc1cccc(Cl)c1)C(=O)N/N=C/c1ccccc1O (stereo not given)	6.6*	0	5	8	0	2
COc1ccc(S(=O)(=O)NCCOC23CC4CC(CC(C4)C2)C3)cc1C	5.3*	0	1	-12	0	4

Assay outcomes deposited in PubChem BioAssay by The Scripps Research Institute Molecular Screening Center.
